Screening data from PubChem.
A selection: hits, their analogues and other compounds. The true share with any hit is near 7.8%.
HCV inhibitor = qHTS Assay for Inhibitors of Hepatitis C Virus (HCV); Huh7.5.1 HCVcc-Cre infection, luciferase reporter, 44 h; Potency, µM (doses to about 41.8 µM), for the others: top-dose activity change, negative = inhibition, usual class: inhibitors; 3.4% of 340,000 active; active = well fitted inhibition curve with a large enough effect; inconclusive = small, poorly fitted or top-dose-only effect, or another doubt; inactive = no such curve, though single readings can be large or run the other way; note: potency is the fitted concentration of half-maximal effect
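Antiviral activity was scored by luciferase reporter output from cells infected with HCVcc-Cre (~0.5 moi) in presence of compound, 44 h infection period, cells seeded 1,000/well 4 h prior.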
Lassa entry inh = qHTS for Inhibitors of binding or entry into cells for Lassa Virus; AID 540256, 2011; 1.2% of 300,000 active; Potency, µM (series often up to 37.9 µM), for the others: at the top dose activity change, negative = inhibition, most hits filed as inhibitors; Lassa virus pseudotype entry inhibition, cell reporter; calls by dose curve; tested in HEK293 cells; note: potency is the fitted concentration of half-maximal effect; nearly all actives have a fitted effect of over 50% in size
VACV mCherry inh = qHTS for Stage-Specific Inhibitors of Vaccinia Orthopoxvirus: mCherry Reporter Primary qHTS; Vaccinia virus mCherry reporter infection, fluorescence; 0.63% of 310,000 active; Potency, µM (highest dose often 36.5 µM), without a hit: at the highest dose activity change, negative = inhibition, hits mostly inhibitors; AID 720579, 2013; calls by dose curve; tested in A549 cells; note: potency is the fitted concentration of half-maximal effect; nearly all actives have a fitted effect of over 35% in size
VACV Venus inh = qHTS for Stage-Specific Inhibitors of Vaccinia Orthopoxvirus: Venus Reporter Primary qHTS | 0.46% of 330,000 active | Vaccinia virus Venus reporter expression, fluorescence | Potency, µM (titrated, usually from 36.5 µM), inactives show top-dose activity change, negative = inhibition, usual class: inhibitors; calls by dose curve; tested in A549 cells; note: potency is the fitted concentration of half-maximal effect; nearly all actives have a fitted effect of over 30% in size
HCMV antiviral = qHTS Assay for inhibitors of the human cytomegalovirus (HCMV). HFF cells, HCMV-luciferase reporter, 72 h; hits give low values. activity change, negative = inhibition, % at 57.5 µM. 4.5% of 410,000 active; in the data active = activity change below about -60%; inconclusive = no clear call, values can overlap the other calls; inactive = above about -39%
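Screen run at 2 compound doses on HFFs infected with reporter HCMV, MOI 1 PFU/cell. Luciferase activity from cell lysates at 72 h post infection gave inhibition relative to buffer-only and Salinomycin wells.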
Marburg entry inh = qHTS for inhibitors of binding or entry into cells for Marburg Virus. AID 540276, 2011. 1.8% of 300,000 active. Marburg virus pseudotyped entry inhibition, cell reporter. Potency, µM (top dose mostly 37.8 µM), inactives show top-dose activity change, negative = inhibition, actives largely listed as inhibitors; calls by dose curve; tested in HEK293 cells; note: potency is the fitted concentration of half-maximal effect
An asterisk follows results filed as active; [ ] = dose if it differs, or a comment. % is set by controls: 0 for no effect and ±100 for the full control effect.

Cc1cn2c(=O)cc(COC(=O)c3ccccc3F)nc2s1 was read as Lassa entry inh inconclusive, VACV mCherry inh inconclusive, VACV Venus inh inconclusive and HCMV antiviral 11.
O=C(O[C@H]1CC[C@@]23CCCN2C(=O)CCC[C@H]3C1)c1ccc(Br)cc1 was read as HCMV antiviral -23.
Screening COc1cc(-c2cc3n(C)c(C)c(CCC(=O)O)c(=O)n3n2)cc(OC)c1OC returned Lassa entry inh -1%[46.1 µM], VACV mCherry inh 4%, VACV Venus inh 3%, HCMV antiviral 4 and Marburg entry inh 7%[46.1 µM].
For COc1ccc(NC(=O)c2cc(Br)ccc2Cl)c([N+](=O)[O-])c1 the results were HCV inhibitor -3%, Lassa entry inh -13%, VACV mCherry inh -4%, VACV Venus inh -11%, HCMV antiviral -63* and Marburg entry inh -10%[46.1 µM].
Screening CCn1cc(Cl)c(C(=O)Nc2ccc3c(c2)OCCO3)n1 returned HCV inhibitor -14%, Lassa entry inh inconclusive, VACV mCherry inh -1%, VACV Venus inh -10%, HCMV antiviral 56 and Marburg entry inh 10µM*.
Screening Cc1[nH]c(-c2ccco2)nc1C(=O)O returned HCV inhibitor 18%, Lassa entry inh 14%, HCMV antiviral -111* and Marburg entry inh 9%.
For O=S(=O)(Oc1ccccc1N1CCCCC1)c1ccccc1 the results were HCV inhibitor -12%, Lassa entry inh -3%[46.1 µM], VACV mCherry inh -14%, VACV Venus inh -10%, HCMV antiviral -61* and Marburg entry inh inconclusive.
For CC(=O)c1cccc(NC(=O)c2ccc(Br)o2)c1 the results were HCV inhibitor -24%, Lassa entry inh 0%, HCMV antiviral 27 and Marburg entry inh 8%.
Screening Cn1ccc2c(N3c4ccccc4CCc4ccccc43)cc3c(c21)C1CCC3C1 (stereo not drawn) returned Lassa entry inh -1%[46.1 µM], VACV mCherry inh -9%, VACV Venus inh -15% and HCMV antiviral -93*.
`Cc1cc(C)c(NC(=O)C2CCN(c3nc4ccccc4[nH]3)CC2)c(C)c1` gave Lassa entry inh 12%[46.1 µM], VACV mCherry inh -10%, VACV Venus inh -8% and HCMV antiviral active.
For COc1cc(C(=O)NC(c2ccc(Cl)cc2)c2cc(Cl)c3cccnc3c2O)cc(OC)c1OC (stereo not drawn) the results were Lassa entry inh inconclusive, VACV mCherry inh 16µM*, VACV Venus inh inconclusive and HCMV antiviral -2.
`Cn1c(NC(=O)c2cccc(Cn3cc(Cl)cn3)c2)nc2ccccc21` gave HCV inhibitor -21%, Lassa entry inh inconclusive, VACV mCherry inh inconclusive, VACV Venus inh -22%, HCMV antiviral 29 and Marburg entry inh -7%.
Cc1cccc(C2(c3cccc(C)c3)CC2C(=O)Nc2ccc([N+](=O)[O-])cc2O)c1 (stereo not drawn) was read as HCV inhibitor inconclusive, Lassa entry inh inconclusive, VACV mCherry inh inconclusive, VACV Venus inh inconclusive, HCMV antiviral -104* and Marburg entry inh 13µM*.
`O=C(O)c1cnn(-c2nc(-c3cccc([N+](=O)[O-])c3)cs2)c1C(F)(F)F` gave HCV inhibitor -3% and HCMV antiviral -94*.
For Cc1cc(C)n(S(=O)(=O)/C=C/c2ccccc2)n1 the results were HCV inhibitor inconclusive, Lassa entry inh inconclusive, HCMV antiviral -67* and Marburg entry inh 5.2µM*.
Screening Cc1cccc(N2CCN(C(=O)C3CC(=O)N(c4ccc5c(c4)OCCO5)C3)CC2C)c1 (stereo not drawn) returned HCV inhibitor 11µM* and HCMV antiviral -23.
For CN(C)CCCN(C(=O)CCc1ccccc1)c1nc2c(F)cccc2s1 the results were HCV inhibitor -69%, Lassa entry inh inconclusive, VACV mCherry inh inconclusive, VACV Venus inh inconclusive, HCMV antiviral inconclusive and Marburg entry inh inconclusive.
`O=C1c2ccccc2C(=O)c2c1cccc2N(CCO)CCO` gave HCV inhibitor 0%, Lassa entry inh 3%[46.1 µM], VACV mCherry inh -24%, VACV Venus inh -9%, HCMV antiviral 38 and Marburg entry inh 6%[46.1 µM].
CCOc1ccc(S(=O)(=O)N2CCN(S(=O)(=O)c3ccc(C(C)=O)cc3)CC2)cc1 was read as HCV inhibitor 16%, Lassa entry inh 20%, VACV mCherry inh inactive, VACV Venus inh -5%, HCMV antiviral 6 and Marburg entry inh 17%[46.1 µM].
`CCOc1ccc2[nH]c3c(NCCN(CC)CC)ncnc3c2c1` gave HCV inhibitor -2%, Lassa entry inh -26%, VACV mCherry inh inconclusive, VACV Venus inh -21%, HCMV antiviral 17 and Marburg entry inh inconclusive.
For CCN(C(=O)CCc1nc(-c2ccc(OC)cc2)no1)c1cc(OC)ccc1OC the results were HCV inhibitor 11µM*, Lassa entry inh inconclusive, VACV Venus inh inconclusive, HCMV antiviral -21 and Marburg entry inh -17%.
O=C(/C=C/c1ccccc1)c1ccc(O)cc1O was read as VACV mCherry inh inactive and VACV Venus inh -6%.
For CCc1nc(CN2CCN(c3ccc(C(F)(F)F)cn3)CC2)c(C)[nH]1 the results were HCV inhibitor 10µM* and HCMV antiviral -20.
`CCOc1ccc(-n2c(Cc3ccccc3)nnc2SCc2nc(-c3ccccc3OC)no2)cc1` gave Lassa entry inh inconclusive, VACV mCherry inh -14%, VACV Venus inh -15%, HCMV antiviral -17 and Marburg entry inh inconclusive.
CN(C)c1ccc(/C=[N+]2\C(=O)CC(=O)NC2=O)cc1 was read as VACV mCherry inh -9% and VACV Venus inh -9%.
`O=C(Nc1ccc(CN2CCOCC2)cc1)c1ccc(-c2ccc(Br)cc2)o1` gave HCV inhibitor 8.9µM*, Lassa entry inh inconclusive, VACV mCherry inh -26%, VACV Venus inh inconclusive, HCMV antiviral inconclusive and Marburg entry inh inconclusive.
C[C@H](O)[C@@H]1C(=O)N2CCc3ccc(N4CCN(C)CC4)cc3[C@@H]2C[C@@H]1N(C)C(=O)c1ccco1 was read as VACV mCherry inh inactive, VACV Venus inh -8% and HCMV antiviral 1.
Screening Cc1ccc(C2=CC(=O)C[C@H](c3ccc4c(c3)OCO4)C2)cc1 returned HCV inhibitor -29%, VACV mCherry inh -4%, VACV Venus inh -7% and HCMV antiviral -38.
`Cn1cc(-c2ccc3c(c2)N(CC2CCCCC2)C(=O)COC3)cn1` gave HCMV antiviral 20.
`O=C1COc2cc(S(=O)(=O)CCC(=O)N3CCN(c4ccccc4)CC3)c(Cl)cc2N1` gave Lassa entry inh -18%[46.1 µM], VACV mCherry inh 1%, VACV Venus inh 1% and HCMV antiviral -23.
Cc1csc2c(NC3CCN(Cc4ccccc4)CC3)ncnc12 was read as HCV inhibitor inconclusive, Lassa entry inh -14%[46.1 µM], VACV mCherry inh -21%, VACV Venus inh -28%, HCMV antiviral -18 and Marburg entry inh 2.8µM*.
